In the antibiotic and cytotoxicity screens of Wong et al. (2023):
The whole screen tested about 39,000 compounds, of which about 3,300 (8.5%) were called active. The entries come from a sample that favours actives as a whole.

The compounds below were run on HepG2 (assay: cytotoxicity call (relative viability < 0.9)). Settings: 10 µM.

| SMILES | cytotoxicity call |
| --- | --- |
| COc1ccc(CN(C)C[C@@H]2Oc3c(NC(=O)c4ccc(-c5nccs5)cc4)cccc3C(=O)N([C@@H](C)CO)C[C@H]2C)cc1 | active |
| C[C@@H]1CCCCO[C@H](CN(C)C(=O)C2CCCCC2)[C@H](C)CN([C@@H](C)CO)C(=O)c2cc(NC(=O)Cc3ccccc3)ccc2O1 | inactive |
| CC(C)Cc1ccc([C@@H](C)c2nc(-c3cccs3)no2)cc1 | inactive |
| C[C@H]1CN([C@@H](C)CO)C(=O)c2cccc(NC(=O)c3nc4ccccc4s3)c2O[C@H]1CN(C)Cc1ccc(C(=O)Nc2ccccc2N)cc1 | inactive |
| C[C@H](CO)N1C[C@H](C)[C@H](CN(C)C(=O)Nc2ccc(C(F)(F)F)cc2)OCCCC[C@H](C)Oc2ccc(NS(=O)(=O)c3cccs3)cc2C1=O | active |
| O=C(C[C@H]1C[C@@H]2c3cc(NC(=O)C4CCOCC4)ccc3O[C@@H]2[C@@H](CO)O1)NCc1ccc(Cl)cc1 | inactive |
| CC(C)NC(=O)N[C@@H]1C=C[C@@H](CC(=O)NCCN2CCCC2)O[C@H]1CO | inactive |
| Cc1noc(C)c1S(=O)(=O)N(C)C[C@H]1Oc2ccc(NS(=O)(=O)c3ccc(Cl)cc3)cc2CC(=O)N([C@H](C)CO)C[C@H]1C | inactive |
| C[C@H]1CN([C@@H](C)CO)C(=O)c2c(c3ccccc3n2C)-c2ccccc2CO[C@@H]1CN(C)Cc1cccc(O)c1 | inactive |
| O=C(C[C@H]1CC[C@H]2[C@@H](COC[C@H](O)CN2Cc2cc(F)ccc2F)O1)N[C@H]1CCN(Cc2ccccc2)C1 | inactive |
| C[C@@H]1CN([C@H](C)CO)C(=O)Cc2cc(NC(=O)Cc3cn(C)c4ccccc34)ccc2O[C@@H]1CN(C)CC1CCCCC1 | inactive |
| Br.Cc1ccc(Sc2ccccc2N2CCNCC2)c(C)c1 | active |
| CN(C)CCCNC(=O)C[C@H]1CC[C@@H]2[C@H](COc3ccc(NC(=O)c4ccc5c(c4)OCO5)cc3C(=O)N2C)O1 | inactive |
| C[C@@H]1CCCCO[C@@H](CN(C)Cc2ccccc2)[C@@H](C)CN([C@@H](C)CO)C(=O)c2cc(NC(=O)Nc3cccc4ccccc34)ccc2O1 | inactive |
| OC[C@@H]1CCCCN1 | inactive |
| COC[C@H]1CCCNC1 | inactive |
| Nc1cc(=O)nc(N)[nH]1 | inactive |
| COc1cccc(NC(=O)N(C)C[C@@H]2Oc3ncc(C#Cc4ccncc4)cc3C(=O)N([C@H](C)CO)C[C@@H]2C)c1 | inactive |
| C[C@H](CO)N1C[C@H](C)[C@H](CN(C)S(=O)(=O)c2ccccc2)OCCCC[C@H](C)Oc2ccc(NC(=O)Nc3ccc(C(F)(F)F)cc3)cc2C1=O | inactive |
| CCCC(=O)Nc1ccc2c(c1)C(=O)N(C)C[C@@H](OC)[C@@H](C)CN(Cc1ccc(-c3ccccn3)cc1)[C@H](C)CO2 | inactive |

| SMILES | cytotoxicity call |
| --- | --- |
| CCS(=O)(=O)N1C[C@]2(CN(C2)C(=O)CN2CCOCC2)c2c(n(c3cc(ccc23)OC)C)[C@H]1CO | inactive |
| C[C@@H]1CCCCO[C@@H](CN(C)C(=O)C2CCCCC2)[C@@H](C)CN([C@@H](C)CO)C(=O)c2cc(NC(=O)NC3CCCCC3)ccc2O1 | inactive |
| C[C@H](CO)N1C[C@H](C)[C@H](CN(C)Cc2ccc3c(c2)OCCN3C)OCc2ccccc2-c2c(n(C)c3ccccc23)C1=O | inactive |
| CCCOc1ccc(C(=O)OCCN(CC)CC)cc1N.Cl | inactive |
| C[C@H]1CN([C@@H](C)CO)S(=O)(=O)c2ccc(-c3cccnc3)cc2O[C@@H]1CN(C)C(=O)NC1CCCC1 | inactive |
| C[C@@H]1CN([C@@H](C)CO)C(=O)c2cc(NC(=O)Nc3ccc(C(F)(F)F)cc3)ccc2O[C@@H](C)CCCCO[C@H]1CN(C)Cc1ccc(Cl)c(Cl)c1 | inactive |
| NCC[C@H]1CC[C@@H](NC(=O)C2CCCC2)[C@@H](CO)O1 | inactive |
| CC(C)CC#Cc1cnc2c(c1)C(=O)N([C@@H](C)CO)C[C@@H](C)[C@H](CN(C)S(=O)(=O)c1ccccc1)O2 | inactive |
| CC(C)(C)c1c(C(C)(C)C)c1=O | inactive |
| Cl.Cl.O=C1c2c(O)ccc(O)c2C(=O)c2c(NCCNCCO)ccc(NCCNCCO)c21 | active |
| CCS(=O)(=O)Nc1ccc2c(c1)C(=O)N(C)[C@@H]1CC[C@@H](CC(=O)N[C@@H]3CCN(Cc4ccccc4)C3)O[C@@H]1CO2 | inactive |
| C/C=C/c1ccc(OC)cc1 | inactive |
| C[C@@H]1CN([C@@H](C)CO)C(=O)c2cccc(NC(=O)Nc3cccc4ccccc34)c2O[C@@H]1CN(C)S(=O)(=O)c1ccc(Cl)cc1 | inactive |
| CC(=O)N(O)CCCCCNC(=O)CCC(=O)N(O)CCCCCNC(=O)CCC(=O)N(O)CCCCCN.CS(=O)(=O)O | active |
| COc1ccc(CNC(=O)C[C@H]2C[C@@H]3c4cc(NC(=O)NC5CCCC5)ccc4O[C@@H]3[C@@H](CO)O2)cc1 | inactive |
| CCS(=O)(=O)N1CC[C@]2(CC1)CN([C@@H](CO)c1[nH]c3cc(ccc3c12)OC)C(=O)c1ccc(cc1)F | inactive |
| COc1ccc2c3c([nH]c2c1)[C@@H](CO)N(C[C@]13CCN(CC1)Cc1ccccc1OC)C(=O)Nc1ccc(cc1)F | active |
| C[C@@H]1CCCCO[C@@H](CN(C)C(=O)NC2CCCCC2)[C@H](C)CN([C@H](C)CO)C(=O)c2cc(NS(=O)(=O)c3ccccc3)ccc2O1 | inactive |
| Cc1cccc(C)c1NC(=O)c1ccccc1C(=O)O | active |
| C[C@H](CO)N1C[C@H](C)[C@@H](CN(C)C(=O)c2cnccn2)Oc2cc(C#CCC3CCCC3)ccc2S1(=O)=O | active |

| SMILES | cytotoxicity call |
| --- | --- |
| CC(C)NC(=O)Nc1ccc2c(c1)C(=O)N([C@H](C)CO)C[C@H](C)[C@@H](CN(C)Cc1ccc(C(=O)O)cc1)O2 | inactive |
| CCCN(C)C[C@@H]1OCCCC[C@@H](C)Oc2ccc(NC(=O)CCC(F)(F)F)cc2C(=O)N([C@@H](C)CO)C[C@@H]1C | inactive |
| NC(=O)C1(N2CCCCC2)CCN(CCCC(=O)c2ccc(F)cc2)CC1 | inactive |
| CC(C)[Si]1(C(C)C)OCc2cc(-c3ccc(-c4ccc(Cl)c(Cl)c4)o3)nc(-c3ccc(Oc4ccccc4)cc3)c21 | inactive |
| C[C@@H]1CN([C@H](C)CO)C(=O)c2cc(NC(=O)Nc3ccc(C(F)(F)F)cc3)ccc2O[C@H]1CN(C)C(=O)Nc1ccc(F)cc1 | inactive |
| COc1cccc(NC(=O)N(C)C[C@H]2Oc3cc(C#CC4(O)CCCC4)ccc3S(=O)(=O)N([C@H](C)CO)C[C@H]2C)c1 | active |
| COc1ccc([Si](C)(C)[C@H]2[C@H](CCO)O[C@@]3(C(=O)N(Cc4cccc(N(C=O)c5ccccc5)c4)c4ccccc43)[C@@H]2C)cc1 | active |
| C[C@@H]1CCCCO[C@H](CN(C)C(=O)c2ccncc2)[C@@H](C)CN([C@H](C)CO)C(=O)c2cc(NC(=O)C3CCCCC3)ccc2O1 | inactive |
| C[C@H]1CCCCO[C@H](CN(C)Cc2ccc(Cl)c(Cl)c2)[C@@H](C)CN([C@@H](C)CO)C(=O)c2cc(NC(=O)CCC(F)(F)F)ccc2O1 | inactive |
| C[C@H](CO)N1C[C@H](C)[C@H](CN(C)C(=O)Nc2ccc(C(F)(F)F)cc2)OCCCC[C@H](C)Oc2ccc(NC(=O)Nc3cccc4ccccc34)cc2C1=O | inactive |
| Cc1noc(C)c1S(=O)(=O)N(C)C[C@H]1OCCCC[C@@H](C)Oc2ccc(NC(=O)Nc3ccc(F)cc3)cc2C(=O)N([C@@H](C)CO)C[C@H]1C | inactive |
| C[C@@H]1CN([C@H](C)CO)C(=O)c2cc(NC(=O)C3CCCCC3)ccc2O[C@@H](C)CCCCO[C@@H]1CN(C)Cc1ccc(Cl)c(Cl)c1 | inactive |
| C[C@H](CO)N1C[C@H](C)[C@H](CN(C)C(=O)Nc2ccc(-c3ccccc3)cc2)OCc2ccccc2-c2ccccc2C1=O | inactive |
| CC(C)C#Cc1ccc2c(c1)O[C@@H](CN(C)C(=O)Cc1ccccn1)[C@@H](C)CN([C@@H](C)CO)S2(=O)=O | inactive |
| Cc1ccc(O)cc1 | inactive |
| C[C@@H]1CCCCO[C@H](CN(C)CC2CCCCC2)[C@H](C)CN([C@H](C)CO)C(=O)c2cc(NS(=O)(=O)c3cccs3)ccc2O1 | inactive |
| COc1ccc(CN(C)C[C@H]2OCCCC[C@@H](C)Oc3ccc(NC(=O)Nc4ccc5c(c4)OCO5)cc3C(=O)N([C@@H](C)CO)C[C@H]2C)cc1 | inactive |
| Cc1ccc(S(=O)(=O)Nc2ccc3c(c2)C(=O)N([C@@H](C)CO)C[C@@H](C)[C@H](CN(C)Cc2ccc(-c4ccccc4)cc2)O3)cc1 | inactive |
| Nc1nc(=O)c2ncn([C@@H]3O[C@H](CO)[C@@H](O)[C@H]3O)c2[nH]1 | inactive |
